# This is a sample that favours compounds with a hit; in the whole collection about 2.9% have one here.
# proKLK7 act: proKLK7 (human) activation, primary screen | activation, % at 7 µM | 0.9% of 370,000 active | purified proKLK7, EDANS-DABCYL substrate fluorescence; 100% is mature enzyme control, 0% vehicle | P49862;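 active = activation above the mean of all tested compounds plus 3 SD, computed per campaign excluding outliers beyond control limits, cut at about 13% in these data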
# PLCg1 inh: PLC-gamma1 (human) inhibition, primary screen | P19174 | purified PLC-gamma1, fluorogenic substrate, fluorescence | inhibition, % at 12.2 µM | 0.84% of 370,000 active | AID 720700; in the data active = inhibition above about 9.5%
# Target sequence (P19174 whole entry, looked up): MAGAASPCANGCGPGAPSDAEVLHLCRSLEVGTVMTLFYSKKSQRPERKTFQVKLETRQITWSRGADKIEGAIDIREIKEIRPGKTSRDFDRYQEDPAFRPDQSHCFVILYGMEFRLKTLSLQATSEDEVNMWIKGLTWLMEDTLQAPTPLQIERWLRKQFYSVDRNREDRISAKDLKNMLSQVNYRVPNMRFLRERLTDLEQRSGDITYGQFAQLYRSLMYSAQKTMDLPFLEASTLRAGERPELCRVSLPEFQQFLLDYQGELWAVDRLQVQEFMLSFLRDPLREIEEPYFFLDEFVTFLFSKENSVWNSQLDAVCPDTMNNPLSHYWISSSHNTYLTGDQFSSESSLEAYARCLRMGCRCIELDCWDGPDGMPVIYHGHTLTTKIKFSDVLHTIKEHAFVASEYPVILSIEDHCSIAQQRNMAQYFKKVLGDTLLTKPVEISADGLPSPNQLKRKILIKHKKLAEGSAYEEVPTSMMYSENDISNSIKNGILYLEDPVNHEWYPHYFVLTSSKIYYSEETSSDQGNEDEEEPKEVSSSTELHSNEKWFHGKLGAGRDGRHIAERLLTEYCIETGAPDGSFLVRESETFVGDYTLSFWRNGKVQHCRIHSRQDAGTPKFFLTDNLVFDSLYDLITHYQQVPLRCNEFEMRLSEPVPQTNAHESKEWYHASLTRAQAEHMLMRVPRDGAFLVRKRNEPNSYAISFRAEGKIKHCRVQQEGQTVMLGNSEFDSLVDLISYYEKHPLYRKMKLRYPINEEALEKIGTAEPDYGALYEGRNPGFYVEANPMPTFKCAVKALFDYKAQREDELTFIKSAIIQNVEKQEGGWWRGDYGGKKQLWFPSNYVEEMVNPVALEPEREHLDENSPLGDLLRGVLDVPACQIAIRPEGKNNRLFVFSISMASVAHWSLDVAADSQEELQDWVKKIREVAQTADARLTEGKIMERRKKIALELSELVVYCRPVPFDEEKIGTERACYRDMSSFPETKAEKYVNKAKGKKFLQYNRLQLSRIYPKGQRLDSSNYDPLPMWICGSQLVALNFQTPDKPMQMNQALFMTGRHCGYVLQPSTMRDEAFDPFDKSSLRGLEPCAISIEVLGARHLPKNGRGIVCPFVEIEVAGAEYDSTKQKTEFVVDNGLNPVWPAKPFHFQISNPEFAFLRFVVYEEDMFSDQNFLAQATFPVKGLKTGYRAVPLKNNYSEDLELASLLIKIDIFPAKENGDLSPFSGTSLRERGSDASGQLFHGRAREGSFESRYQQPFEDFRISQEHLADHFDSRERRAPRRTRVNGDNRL
# ADAM17 inh: ADAM17 inhibition, QFRET primary screen; P78536; recombinant ADAM17, EDANS/DABCYL FRET peptide cleavage; 0.83% of 370,000 active; AID 720648; inhibition, % at 6.95 µM;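 active = inhibition above the mean of compounds lying between control limits plus 3 SD, set per campaign, cut at about 8.5% in these data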;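 also: 0% = DMSO-only wells as the low control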
# PLCb3 inh: inhibitors of human phospholipase C beta3; inhibition, % at 12.2 µM; Purified PLC-beta3, fluorogenic substrate, fluorescence; AID 720704; 0.18% of 370,000 active; in the data active = inhibition above about 11%;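 also: 0% = median of compound wells on plate and 100% = full blocker control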
# ADAM10 inh: inhibits human ADAM10; O14672; recombinant ADAM10, EDANS/DABCYL FRET peptide cleavage, 3 h; inhibition, % at 7 µM; 0.62% of 370,000 active;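 active = inhibition above a per-campaign cutoff equal to the mean of compounds falling between control-based bounds plus 3 SD, cut at about 20% in these data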;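 also: 0% = DMSO wells while the 100% control is not disclosed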
# ADAM10 confirm: human ADAM10 inhibition, confirmation | shares compounds with ADAM10 inh | ADAM10 QFRET peptide cleavage, EDANS fluorescence | inhibition, % at 6.95 µM | 1% of 2,100 active | AID 743208;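 active = inhibition above about 20% chosen separately for each screening run, limit read from the data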;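 also: 0% = DMSO wells and 100% = marimastat wells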
# ADAM17 ctr: counter-screen for ADAM10 exosite inhibitors: inhibitors of human ADAM17; ADAM17 QFRET peptide cleavage, EDANS fluorescence; AID 743214; 0.5% of 2,100 active; inhibition, % at 6.95 µM; shares compounds with ADAM10 inh;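 active = mean triplicate inhibition above the solvent-only control wells' mean plus 3 SD, cut at about 12% in these data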;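 also: 0% = DMSO wells and 100% = marimastat wells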
# * marks the source's active call; other numbers are inactive results; i = inactive; . = no result given; ! = not confirmed by another sample.
SMILES,proKLK7 act,PLCg1 inh,ADAM17 inh,PLCb3 inh,ADAM10 inh,ADAM10 confirm,ADAM17 ctr
O=C(NCCn1cc(SCc2ccccc2)c2ccccc21)c1c(F)cccc1F,0,0,7,-3,24*,5,3
COc1ccc(C(=O)COC(=O)/C=C/c2ccc(S(=O)(=O)Nc3cccc(S(N)(=O)=O)c3)cc2)cc1,0,2,6,0,21*,0,0
COc1ccccc1NS(=O)(=O)c1cccc(NC(=O)Nc2cccc(Cl)c2)c1,1,0,9,-2,31*,11,4
NC(=O)c1ccc(NC(=O)c2ccc(COc3ccccc3Br)cc2)cc1,0,-1,1,-7,-5,.,.
O=C(Nc1nc2ccccc2s1)C1c2ccccc2Oc2ccccc21,0,1,8,2,28*,10,3
NNc1nc(-c2ccccc2)nc(-c2ccccc2)c1Br,-1,8,7,-16,21*,3,1
O=c1nc2ccc(Cl)cn2c2ccc(S(=O)(=O)N3CCCCC3)cc12,-9,-460,-196,i,i,.,.
CN(CCOc1ccc(Cl)cc1)C(=O)CNS(=O)(=O)c1ccc(N(C)C)c([N+](=O)[O-])c1,0,3,-3,-3,-5,.,.
COc1cccc(CCNC(=O)C2CCC(=O)N(Cc3cccc(OC)c3)C2)c1 (stereo not given),-1,2,0,-2,3,.,.
COc1ccccc1-c1ccc2c(c1)C(C)(Cc1cc(Cl)ccc1C(F)(F)F)C(=O)N2 (stereo not given),1,-2,7,1,21*,4,1
CCOC(=O)N1CCc2c(sc3c2c(=O)n(Cc2ccccc2)c(=O)n3Cc2ccccc2F)C1,0,-3,2,3,-6,.,.
COc1ccc(Cl)cc1NC(=O)C/C(C)=N/NC(=O)CC#N,1,0,-2,0,5,.,.
Cn1c(CN2CCC(C(N)=O)CC2)c(C#N)c2ccccc21,-4,-10,0,-14,-7,.,.
CCCCn1c(N)c(N(CCOC)C(=O)c2cc(C)oc2C)c(=O)[nH]c1=O,0,-7,-7,-6,51*,1,2
COc1ccc(S(=O)(=O)NCc2ccccn2)cc1Br,0,8,5,3,23*,-2,0
Cc1ccccc1Nc1nc(Nc2ccccc2C)nc(SC2=NCCS2)n1,0,8,7,4,20*,6,2
CCNC(=O)C1(C)CCCN(C(=O)c2ccc3sccc3c2)C1 (stereo not given),0,2,-4,2,-16,.,.
CCN(CC)C(=S)NC(=O)c1ccc(F)cc1,0,1,1,2,-1,.,.
COc1ccc(NC(=O)c2ccc(-c3ccccc3)cc2)cc1NS(=O)(=O)c1ccc(F)cc1,-4,-55,8,-65,24*,31*,9
Cc1cccc(C)c1-c1ccc(CN2C(CC(C)C)C(=O)N(Cc3cn(CCO)nn3)CCS2(=O)=O)cc1 (stereo not given),0,-1,8,2,22*,11,3
COc1cccc(C(=O)N(C)CC(=O)Nc2ccc(F)c(F)c2F)c1,0,4,-4,-3,7,.,.
CC(C)(C)C1CCC(=NNC(=S)NCc2ccccc2)CC1 (stereo not given),1,-3,-2,-4,-4,.,.
COCCOC(=O)C1=C(C)NC(C)=C(C(=O)OC(C)C)C1c1cccc([N+](=O)[O-])c1 (stereo not given),0,8,3,6,22*!,1,0
O=C(NNC(=O)c1cc(-c2ccc(Cl)cc2)nc2ccccc12)c1csc(N2CCOCC2)n1,-2,-29,7,-35,29*,12,5
NC(=O)CSc1nnc(CNc2ccc(F)cc2)n1CC1CCCO1 (stereo not given),0,2,0,2,7,.,.
SMILES,proKLK7 act,PLCg1 inh,ADAM17 inh,PLCb3 inh,ADAM10 inh,ADAM10 confirm,ADAM17 ctr
CCN(c1ccccc1)S(=O)(=O)c1ccc(N2CCN(c3ccc(O)cc3)CC2)nc1,-1,-2,3,-1,25*,6,1
Cc1ccc(SCCC(=O)OCC(=O)Nc2ccc(C(N)=O)cc2)cc1,0,2,-4,-6,95*,0,0
Cc1ccc(NC(=O)C2CC(=O)NC(N3CCc4ccccc43)=N2)cc1 (stereo not given),0,-1,-1,-1,-1,.,.
COCCNC(=O)c1c(N)n(-c2ccccc2)c2nc3ccccc3nc12,-32,-414,-382,i,i,.,.
CCCCCCCCN1C(=O)[C@@H](CC(=O)NCc2ccc(OC)c(OC)c2)C[C@@]2(C(=O)OC)C1=C[C@H](C(C)C)O[C@@H]2C1CC1,1,-1,6,7,22*,12,3
COc1cc(C2c3c(-c4cc(Cl)c(C)cc4O)n[nH]c3C(=O)N2Cc2cccnc2)ccc1O (stereo not given),0,-10,5,-9,21*,1,-1
COC(=O)c1c(C)[nH]c(C(=O)OCC(=O)NC(C)(C)C)c1C,-1,-13,-5,-19,-2,.,.
CCOC(=O)c1c(N)sc2c(OCC)c(Br)ccc12,-2,-1,5,1,23*,6,3
Cc1cccc(C(=O)NC(=S)N2CCN(C(=S)NC(=O)c3cccc(C)c3)CC2)c1,0,-8,3,3,24*,1,0
O=C(N/N=C/c1cccnc1)C12CC3CC(CC(C3)C1)C2,0,0,1,5,2,.,.
Cc1cnc(C)c(Nc2nc(C(N)CCc3ccccc3)cs2)n1 (stereo not given),0,-10,-4,-11,-14,.,.
Cc1ccc(CCNC(=O)c2coc3nc4ccccc4nc23)cc1,3,-73,-73,-83,-252,.,.
O=C(NCc1cn(-c2ccccc2)nc1-c1ccc(F)cc1)c1cccc([N+](=O)[O-])c1,0,2,9,6,21*,7,2
COc1ccc(N2C(=O)CSC23C(=O)N2c4c(cccc43)C(C)=CC2(C)C)cc1 (stereo not given),0,6,9,3,22*,2,0
O=C(CSc1ncc(C(=O)O)n1-c1ccc(F)cc1)NCc1ccc2c(c1)OCO2,0,-2,3,6,4,.,.

# High-throughput results: PubChem BioAssay, The Scripps Research Institute Molecular Screening Center
